The list is not random: actives were taken first. Their share in the collection is about 12%.
G9a inh: G9a (human) methyltransferase inhibition; 350,000 tested, 8.8% active; Q96KQ7; G9a H3K9 monomethylation, AlphaScreen, 2 h; Potency, µM (top dose mostly 102 µM), for the others: at the highest dose activity, negative = inhibition, actives largely listed as inhibitors; further: on the % scale 0 is the no-effect control and ±100 the full control effect; nearly all actives have a fitted effect of over 75% in size
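G9a (20 nM) was preincubated 15 min with compound, then reacted 2 h at room temperature with 500 nM biotin-H3K9 peptide and 20 µM SAM. Monomethyl-H3K9 detected by AlphaScreen using anti-H3K9me1 antibody.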
BAZ2B inh: BAZ2B (human) inhibition; Q9UIF8; AlphaScreen BAZ2B-H3K14Ac peptide displacement; Potency, µM (highest dose often 114 µM), inactives show top-dose activity change, negative = inhibition, most hits filed as inhibitors; 360,000 tested, 4.4% active; AID 504333; further: on the % scale 0 is the no-effect control and ±100 the full control effect; nearly all actives have a fitted effect of over 60% in size
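Complex of BAZ2B and biotin-H3K14Ac (50 nM apiece) forms over 30 min at RT, then faces library compounds up to 110 uM for another 30 min; AlphaScreen beads added, 20 min dark incubation, luminescence read.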
Sfp PPTase inh: blocks B. subtilis Sfp PPTase activity; Q9F4F7; Biochemical Sfp PPTase activity, qHTS; Potency, µM, for the others: largest response in the series, negative = inhibition, actives largely listed as inhibitors; 310,000 tested, 3.5% active;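 further: the enzyme is Sfp with the accession as filed and its product quenches rhodamine fluorescence; 0% = enzyme reaction without inhibitor and -100% = no enzyme wells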
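Sfp 15 nM + cpd, 15 min RT; start w/ rhodamine-CoA 5 uM, BHQ-2-YbbR 12.5 uM (final); 50 mM Hepes pH 7.6, 10 mM MgCl2, 0.01% NP-40, 0.01% BSA; read 525/598 nm at 0 and 30 min.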
HP1b chromo inh: HP1-beta chromodomain-methylated histone interaction inhibition. 390,000 tested, 0.56% active. AlphaScreen HP1-beta / biotin-H3K9me3 peptide binding. Potency, µM (top dose mostly 114 µM), without a hit: at the top dose activity change, negative = inhibition, usual class: inhibitors. AID 540317. P83916; further: nearly all actives have a fitted effect of over 70% in size
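Compound inhibition of the preformed complex between 50 nM HP1-beta and 50 nM biotinylated H3K9me3 peptide was read by AlphaScreen. Buffer was PBS pH 7.4 with 0.01% Tween-20. Incubations ran 30 min at room temperature, with 10 ug/mL donor/acceptor beads.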
JMJD2A Tudor: inhibitors of human JMJD2A Tudor domain; O75164; 390,000 tested, 4.4% active; AlphaScreen JMJD2A-Tudor / H3K4me3 peptide binding; Potency, µM (titrated, usually from 114 µM), without a hit: top-dose activity change, negative = inhibition, most hits filed as inhibitors; AID 504339; further: on the % scale 0 is the no-effect control and ±100 the full control effect; nearly all actives have a fitted effect of over 50% in size
PLK1 PBD block: blocks phosphopeptide binding to human PLK1 polo-box domain. Plk1 PBD binding of FITC phosphopeptide, fluorescence polarization. AID 720504. Potency, µM, without a hit: max response, negative = inhibition, most hits filed as inhibitors. P53350. 360,000 tested, 2.8% active; further: series mostly up to about 57 µM; on the % scale 0 is the no-effect control and ±100 the full control effect; nearly all actives have a fitted effect of over 65% in size
Target sequence (P53350 whole entry, looked up, the tested form may be a part): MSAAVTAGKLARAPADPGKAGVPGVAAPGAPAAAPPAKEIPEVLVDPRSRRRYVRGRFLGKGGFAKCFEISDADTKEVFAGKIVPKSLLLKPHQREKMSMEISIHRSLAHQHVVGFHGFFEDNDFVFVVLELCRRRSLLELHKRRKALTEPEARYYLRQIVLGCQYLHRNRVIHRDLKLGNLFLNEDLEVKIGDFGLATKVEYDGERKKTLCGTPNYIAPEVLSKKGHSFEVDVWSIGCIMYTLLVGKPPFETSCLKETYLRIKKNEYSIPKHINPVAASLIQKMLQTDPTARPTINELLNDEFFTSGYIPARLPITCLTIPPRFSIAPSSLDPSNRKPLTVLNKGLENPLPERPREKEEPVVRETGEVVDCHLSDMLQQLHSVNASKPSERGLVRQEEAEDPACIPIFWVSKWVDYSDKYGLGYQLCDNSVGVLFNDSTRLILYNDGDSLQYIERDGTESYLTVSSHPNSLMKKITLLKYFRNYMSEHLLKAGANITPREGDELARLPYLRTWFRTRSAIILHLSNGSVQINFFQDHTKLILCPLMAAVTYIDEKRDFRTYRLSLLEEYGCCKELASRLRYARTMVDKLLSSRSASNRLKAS
Starred values were filed as active, the others as inactive; ? = inconclusive; nt = no result shown; [ ] = dose if it differs, or a comment. The call rests on the fitted dose curve; in most records, active means well fitted curve in the direction sought with a large enough effect; inconclusive means small, poorly fitted or top-dose-only effect, or another doubt; inactive means no such curve, though single readings can be large; an effect the other way counts as inactive or inconclusive. Potency means the concentration at half of the fitted maximal effect.

SMILES | G9a inh | BAZ2B inh | Sfp PPTase inh | HP1b chromo inh | JMJD2A Tudor | PLK1 PBD block
CC1(c2ccc(OC(F)F)cc2)NC(=O)N(CC(=O)Nc2ccc3[nH]c(=O)[nH]c3c2)C1=O (stereo not drawn) | 56.2µM* | -6.1% | nt | -14.9% | -25.6% | -6.4%
CSc1ccc(CN2CCC2(C)C(=O)NCc2cccs2)cc1 (stereo not drawn) | nt | nt | nt | nt | nt | 1.4%
O=C(NCCNCc1cccs1)c1ccccc1F | 6.31µM* | 50.1µM* | -23.9% | ? | 3.55µM* | -5.4%
CC(=O)Nc1ccc(S(=O)(=O)Nc2cc(-c3cn4ccccc4n3)ccc2C)cc1 | 0.4%[59 µM] | -29.8% | nt | 26.1% | -23.6% | nt
O=C(CSc1ccccc1F)NC(=O)NCc1ccco1 | -31.9% | 39.8µM* | 44.7µM* | 11.2% | -21.1% | ?
CCCCNc1nc2c(c(=O)n(Cc3ccc(Cl)cc3)c(=O)n2C)n1C | -4.5%[59 µM] | ? | nt | -4.0% | ? | nt
Cc1cc(NCCCCCCCNc2cc(C)nc3cc([N+](=O)[O-])ccc23)c2ccc([N+](=O)[O-])cc2n1 | nt | nt | nt | 70.8µM* | 56.2µM* | 0.6%
COc1ccc(CCNC(=O)CSc2ccc(-c3ccco3)nn2)cc1OC | 44.7µM* | 3.7% | ? | 52.2% | -8.2% | 2.5%
Cc1cc2occ(CC(=O)N(C)CC(=O)Nc3c(C)cccc3C)c2cc1C | 39.8µM* | 1.5% | nt | 4.7% | -8.3% | -2.3%
O=C(O)c1cccc(S(=O)(=O)N2CCN(Cc3ccc4c(c3)OCO4)CC2)c1 | -9.9% | 6.1% | 6.8% | -11.4% | -15.7% | -11.5%
CCN(C(=O)CCNC(=O)Cn1cnc2ccccc2c1=O)c1cc(OC)ccc1OC | 6.9%[59 µM] | 0.5% | nt | 33.6% | -13.7% | nt
CC(C)(C)C1CCc2c(sc(NC(=O)C3CCCO3)c2C(N)=O)C1 (stereo not drawn) | 22.0%[0.501 µM] | ? | -13.5% | -17.3% | ? | -11.2%
COc1ccc(Nc2nc(NN)nc(C)c2[N+](=O)[O-])cc1 | ? | ? | 2.0% | -16.8% | ? | -20.8%
CC1CCCC(N2CCN(S(=O)(=O)c3ccccc3)CC2)C1 (stereo not drawn) | 17.8µM* | ? | ? | ? | 3.98µM* | 5.5%
Cc1nc2c(=O)[nH]c(=S)n(C)c2nc1C | 7.08µM* | -27.9% | 4.47µM* | -70.7% | 50.1µM* | 2.99µM*
Cc1cccc(C)c1NC(=O)CN(C)C(=O)c1cccc(-n2cccc2)c1 | 50.1µM* | 50.1µM* | nt | ? | 8.91µM* | -27.4%
O=C(Cn1c(=O)nc(-c2ccccc2F)c2cc(Cl)ccc21)NCCCc1ccccc1 | -1.1%[59 µM] | 0.2% | nt | 30.2% | -3.8% | nt
COc1ccc(-c2[nH]c(-c3ccc(F)cc3)nc2SCC(=O)NCc2ccco2)cc1OC | 89.1µM* | 4.7% | -10.6% | 30.6% | -23.1% | -16.4%
Cc1cc(C)cc(C(O)c2ncc(-c3ccc(C(F)(F)F)cc3)[nH]2)c1 (stereo not drawn) | nt | nt | nt | nt | nt | -7.2%
COc1ccc(C(=O)N/N=C(/C)c2cccc(NC(=O)c3ccncc3)c2)cc1OC | -2.4%[0.501 µM] | -7.5% | 18.6% | 19.5% | -12.1% | -18.0%
Cc1ccccc1C(=O)NCCCCc1ccccc1 | 17.1%[59 µM] | -2.8% | -1.4% | 56.2% | 8.9% | -2.4%
Cc1[nH]nc2c1C(c1ccc(-c3ccccc3C#N)o1)C(C#N)=C(N)O2 (stereo not drawn) | 20µM* | -34.8% | 22.4µM* | 6.7% | ? | 29.9µM*
O=C(Nc1cccc2cccnc12)c1ccc(F)cc1 | 13.9%[59 µM] | 156.5% | nt | 60.6% | -6.2% | nt
O=C(COc1ccc2oc(-c3ccco3)cc(=O)c2c1)N1CCCCC1 | ? | 50.1µM* | 16.5% | ? | -2.2%[11.4 µM] | -21.4%
Cc1cc(N/N=C/c2ccc(Cl)cc2Cl)nc(NCc2ccccc2)n1 | ? | ? | ? | 9.3% | -27.5% | 2.3%
Fc1ccc(N/N=C/c2ccncc2)c(F)c1 | ? | 0.0% | -1.9% | 12.7% | -20.4% | -7.9%
CCOC(=O)CSc1nc2ccccc2c(=O)n1CC1CCCC1 | 78.5%[59 µM] | 70.5% | -19.3% | 91.0% | ? | 2.99µM*
CSc1sccc1/C=C(/C#N)C(=O)c1ccco1 | ? | -22.1% | -9.2% | -21.9% | -21.0% | 0.844µM*

From PubChem BioAssay
